IL-1B inflam inh – inhibitors of inflammasome signaling (IL-1 beta secretion). THP-1 LPS/ATP IL-1B secretion, AlphaLISA, 16 h; stronger effect = lower value. activity change, % at 57.5 µM. hit rate 4.7% among 360,000. AID 743279; in the data active = activity change below about -50%; inconclusive = mostly about -30% to -49%; note: % is set by controls: 0 for no effect and ±100 for the full control effect
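Secreted IL-1B measured by AlphaLISA bead assay after 16 h compound exposure of THP-1 cells; compounds (final up to 57.5 uM) added 1 h before LPS (250 ng/mL) and ATP (1.25 mM) stimulation; lower signal means less secretion.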
MCF10A rereplic – inducers of DNA re-replication in MCF 10A breast cells; MCF 10A DNA re-replication, Hoechst nuclear intensity, 48 h; Potency, µM (top dose mostly 46.1 µM), for the others: at the highest dose activity, positive = re-replication, actives largely listed as activators; hit rate 2.9% among 350,000; AID 624296; note: potency is the fitted concentration of half-maximal effect; % of control where 0% means no effect; nearly all actives have a fitted effect of over 50% in size
Vif-APOBEC3F blk – inhibitors of Vif-A3F interaction; HeLa A3F-eYFP + Vif (tagged APOBEC3F with the HIV-1 protein that degrades it), YFP fluorescence increase; Potency, µM (series often up to 46.1 µM), inactives show at the top dose activity, negative = active; hit rate 0.2% among 390,000; AID 602313; note: potency is the fitted concentration of half-maximal effect; % of control where 0% means no effect; nearly all actives have a fitted effect of over 65% in size
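HeLa cells stably expressing A3F-eYFP plus Vif, plated and incubated overnight at 37 deg C, then exposed to compounds overnight at 37 deg C. Blocked degradation read as raised yellow fluorescence (Ex 488/Em 500-530).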
Vif-APOBEC3G blk – blocks the Vif interaction with human APOBEC3G; Q9HC16; HeLa A3G-eYFP + Vif (tagged APOBEC3G with the HIV-1 protein that degrades it), YFP fluorescence, overnight; Potency, µM (highest dose often 46.1 µM), for inactives: at the top dose activity, negative = active, usual class: inhibitors; hit rate 0.076% among 410,000; note: potency is the fitted concentration of half-maximal effect; % is set by controls: 0 for no effect and ±100 for the full control effect; nearly all actives have a fitted effect of over 60% in size
Target sequence (Q9HC16 whole entry, looked up): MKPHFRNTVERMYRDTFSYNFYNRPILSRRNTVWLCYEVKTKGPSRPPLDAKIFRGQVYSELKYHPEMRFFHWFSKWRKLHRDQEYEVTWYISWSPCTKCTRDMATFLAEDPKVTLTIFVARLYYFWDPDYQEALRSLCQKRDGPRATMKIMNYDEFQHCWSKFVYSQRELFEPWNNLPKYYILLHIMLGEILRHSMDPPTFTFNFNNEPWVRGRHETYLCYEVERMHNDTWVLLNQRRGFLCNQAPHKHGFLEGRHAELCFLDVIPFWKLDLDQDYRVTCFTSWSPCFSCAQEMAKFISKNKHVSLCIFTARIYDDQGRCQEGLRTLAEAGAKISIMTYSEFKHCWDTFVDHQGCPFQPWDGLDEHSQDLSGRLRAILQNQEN
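Read-out is eYFP fluorescence (Ex 488/Em 500-530) from Vif-expressing HeLa A3G-eYFP cells; more signal means A3G escaped Vif-mediated degradation. Cells plated overnight, compound pinned in, incubated overnight at 37 deg C.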
SW480 rereplic – induces DNA re-replication in SW480 colon adenocarcinoma cells; SW480 DNA re-replication, Hoechst DNA content imaging, 48 h; hit rate 1.8% among 340,000; Potency, µM (series often up to 46.1 µM), inactives show at the top dose re-replication activation, hits mostly activators; note: potency is the fitted concentration of half-maximal effect; % of control where 0% means no effect; nearly all actives have a fitted effect of over 55% in size
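Image-based read-out: total Hoechst fluorescence of nuclei (405 nm excitation, 500-530 nm emission), with hits raising the fraction of high-intensity nuclei. SW480 colon cells incubated 48 hr with compounds at 37 C.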
Giardia kill – Giardia lamblia killing; Giardia lamblia trophozoite viability; hit rate 0.15% among 340,000; AID 540267; activity change, % at 7.66 µM, hits read low; in the data active = activity change below about -80%; inconclusive = between about -30% and that limit;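 note: parasites exposed to compound for two days anaerobically before the ATP read; % is set by controls: 0 for no effect and ±100 for the full control effect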
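Killing of trophozoites was scored by loss of ATP luminescence after a 48 hrs anaerobic exposure to compounds at 37 deg C, using 100 cells per well.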
Active calls of the source: *; ? = inconclusive; nt = no result shown; [ ] = remark or other dose. In the library only some 6.9% were active in any assay of this set; here they are far more common. Unless noted, calls come from the whole dose curve; as a rule, active = well fitted curve in the direction sought with a large enough effect; inconclusive = small, poorly fitted or top-dose-only effect, or another doubt; inactive = no such curve, though single readings can be large; an effect the other way counts as inactive or inconclusive.

SMILES	IL-1B inflam inh	MCF10A rereplic	Vif-APOBEC3F blk	Vif-APOBEC3G blk	SW480 rereplic	Giardia kill
O=C(C[n+]1cc(-c2ccc(Cl)cc2)n2c1CCCCC2)c1ccccc1	-62*	?	-6%	1%	-6%[9.22 µM]	-5
COC(=O)CCCCC1SCC2NC(=O)NC21O (centres undefined)	-113*	-1%	-3%	-3%	1%	-1
COc1cccc(CNC(=O)c2ccc(-c3nc(CS(=O)c4ccccc4)c(C)o3)cc2)c1 (centres undefined)	nt	nt	-1%	6%	nt	nt
COC(=O)N1C(=O)[C@](CC(C)C)(c2ccccc2)N1C(=O)OC	nt	?	4%	-29%	?	-5
NS(=O)(=O)c1ccc(NC(=O)COC(=O)c2cc(Cl)ccc2[N+](=O)[O-])cc1	0	0%	?	-4%	19%	11
C=C1CCN(C(C)C(=O)OCc2cccc(C)c2)S(=O)(=O)c2ccccc21 (centres undefined)	nt	nt	nt	0%	nt	-19
CN1CCN(Cc2cc(Cl)c3cccnc3c2OC(=O)c2cccs2)CC1	3	?	?	-1%	?	1
Cc1nc2c(-c3ccccc3)c(C)nn2c(C)c1CC(=O)O	38	15µM*	4%	1%	11%	7
Cc1ccc(C)c(/C=C/C(=O)c2ccccc(=O)c2O)c1	-64*	18µM*	?	?	-651%	2
Cc1cc(C)c2nc(C)cc(Nc3ccc(C(=O)NCCO)cc3)c2c1	-90*	5%	-1%	5%	-8%	-27
CN(CC(=O)Nc1ccc(Cl)cc1)c1ccc(S(=O)(=O)N2CCCCC2)cc1[N+](=O)[O-]	-61*	-5%	-3%	4%	-4%	-3
COc1ccc(S(=O)(=O)n2cnc3cc(C)c(C)cc32)cc1C	-53*	7%	-1%	2%	5%	-11
O=C(CSc1nc(=O)n(CCN2CCOCC2)c2c1CCC2)Nc1ccc(OC(F)(F)F)cc1	-75*	?	6%	-2%	-320%	-11
Cc1ccc(-c2[nH]ncc2C(=O)c2ccc(Br)cc2)c(O)c1	-82*	-7%	?	-12%	12%	-27
CCc1ccc2oc(-c3cc(NC(=O)COc4ccc(C)cc4)ccc3O)nc2c1	nt	nt	nt	0%	nt	nt
Nc1c(-c2nc(-c3cccs3)no2)nnn1-c1ccc(Cl)cc1	nt	nt	1%	10%	nt	nt
O=C(COC(=O)c1c2c(nc3ccccc13)/C(=C\c1ccco1)CC2)NC1CCCC1	-13	?	?	-18%	6.5µM*	0
COc1ccc2oc(=O)cc(CN3CCN(C(=O)c4ccccc4Br)CC3)c2c1	nt	nt	0%	0%	nt	nt
CCOc1ccc(CNC(=O)c2ccc(NC(=O)c3nsc4ccccc34)cc2)cc1	nt	nt	0%	10%	nt	nt
COc1ccc(CNC(=O)C2CCCN(S(=O)(=O)c3ccc4c(ccn4C)c3)C2)c(OC)c1 (centres undefined)	nt	nt	-6%	-2%	nt	nt
CC(C)OC(=O)c1c(NC(=O)c2cc3nc(-c4ccccc4)cc(C(F)(F)F)n3n2)sc2c1CCCC2	nt	nt	1%	-2%	nt	nt
O=[N+]([O-])c1cccc(SSc2cccc([N+](=O)[O-])c2)c1	?	?	?	2%	18µM*	-6
COc1ccccc1CNC(=O)COC(=O)Cn1cnc2ccccc21	20	0.82µM*	-2%	0%	?	15
Cc1ccccc1NC(=O)COC(=O)c1ccc(S(C)(=O)=O)c([N+](=O)[O-])c1	-96*	?	0%	?	7.3µM*	-6
CC(Cc1cccs1)NC(=O)Nc1ccc(F)cc1 (centres undefined)	-21	1%	1%	1%	4%	-5
SMILES	IL-1B inflam inh	MCF10A rereplic	Vif-APOBEC3F blk	Vif-APOBEC3G blk	SW480 rereplic	Giardia kill
COn1c2c(c3c4no[n+]([O-])c4ccc31)CCCC2	-1	24%	-2%	2%	-1%	-6
c1ccc(Cn2nnc3c(N4CCCCCC4)ncnc32)cc1	-12	?	-8%	-12%	8%	-13
COc1ccccc1CNc1ncnc2c1c(-c1ccccc1)cn2-c1cccc(C)c1	nt	nt	2%	5%	nt	nt
COc1cccc(CNC(=O)c2ccc3c(c2)N(C)C(=O)C2CCCCN32)c1 (centres undefined)	nt	nt	-2%	1%	nt	nt
Cc1cn2c(=O)cc(COC(=O)c3ccc(NC(=O)C(C)Oc4ccccc4)cc3)nc2s1 (centres undefined)	nt	nt	0%	-2%	nt	nt
CN(C)CCN(C(=O)c1ccc2c(c1)CCCC2)c1nc2cc3c(cc2s1)OCCO3	-58*	?	-6%	-1%	3%	8
O=C1OCCN1C(=O)[C@H]1[C@H](c2ccc(F)cc2)C(c2cccc(Cl)c2)=NN1c1ccc(Br)cc1	-4	?	-3%	-8%	1.3µM*	-25
COc1cc(/C=N/NC(=O)c2ccc(-n3cccc3)cc2)ccc1O	-69*	?	8%	-15%	-3%	-9
NC(N)=N/N=C(\N=Nc1ccccc1)c1ccc(Cl)cc1	-113*	?	-12%	-8%	?	16
Cc1noc(/C=C/c2nn(C)cc2Cl)c1[N+](=O)[O-]	-78*	21µM*	4%	?	?	-12
CCCc1cc2c(OC(=O)CC)c(-c3ccc(C(=O)OCC)o3)c(=O)oc2cc1OC	20	21µM*	3%	0%	?	-28
Cc1nc(N/N=C/c2ccccn2)sc1C	-101*	?	-2%	-14%	21µM*	-15
Cc1cc2c(cc1C)N(C(=O)CSC1=NCCS1)C(C)(C)c1ssc(=S)c1-2	-50*	4%	0%	-2%	10%	-5
[O-][n+]1c2c(c3c4non(O)c4ccc31)CCCC2	-61*	-1%	-2%	-1%	13%	-13
COC(=O)c1sc2cccc(F)c2c1S(=O)(=O)Nc1cc(C)c(Cl)cc1OC	nt	nt	-1%	-4%	nt	nt
Cc1ccc(C(=O)Nc2ccc(Cl)c(-c3nc4ncccc4o3)c2)c(C)c1	nt	nt	2%	1%	nt	nt
Cn1ccc(C(=O)Nc2cccnc2Cl)n1	-70*	3%	-5%	-3%	0%	-5
